# Nrf2 inh – Nrf2 qHTS screen for inhibitors; A549 ARE-Fluc reporter, luciferase luminescence, 18-24 h; Potency, µM (series often up to 46 µM), inactives show at the top dose activity change, negative = inhibition, usual class: inhibitors; hit rate 2.1% among 360,000; AID 504444, 2011; note: potency is the fitted concentration of half-maximal effect; % is set by controls: 0 for no effect and ±100 for the full control effect; nearly all actives have a fitted effect of over 60% in size
#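 Nrf2 activity is the BugLite luminescence, read 15 min after reagent at room temperature, following CellTiter-Fluor cytotoxicity readout (30 min, 37C). Compound titrations were applied for 18-24 h to 5000 A549 ARE_Fluc cells/well in 5% FBS OPTI-MEM.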
# A549 tox – Nrf2 qHTS screen for inhibitors: counterscreen for cytotoxicity; A549 ARE-Fluc cells, CellTiter-Fluor viability, 18-24 h; Potency, µM (doses to about 46 µM), inactives show at the highest dose activity change, negative = cytotoxicity, most hits filed as inhibitors; hit rate 0.16% among 390,000; AID 504648, 2011; note: potency is the fitted concentration of half-maximal effect; % is set by controls: 0 for no effect and ±100 for the full control effect
#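 Cytotoxicity counterscreen: CellTiter-Fluor fluorescence was measured in A549 ARE_Fluc cells after 18-24 h of compound exposure in a concentration series. The subsequent BugLite luminescent read reports ARE-luciferase activity.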
# Nrf2 activator – qHTS of Nrf2 Activators; Potency, µM (top dose mostly 46.1 µM), inactives show at the highest dose activation, most hits filed as activators; AREc32 ARE-luciferase reporter (MCF7-derived line), luminescence, 24 h; AID 624171, 2012; hit rate 0.31% among 410,000; note: potency is the fitted concentration of half-maximal effect; % of control where 0% means no effect; nearly all actives have a fitted effect of over 65% in size
#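 Reporter line AREc32 (ARE-Fluc), seeded overnight in OPTI-MEM with 5% FBS; compound pin-transferred, 24 hr at 37 deg C, 5% CO2; luminescent read-out.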
# IDH1 R132H inh – qHTS for Inhibitors of mutant isocitrate dehydrogenase 1 (IDH1): qHTS; IDH1-R132H enzyme, NADPH consumption, diaphorase/resazurin fluorescence; Potency, µM (doses to about 76.6 µM), without a hit: top-dose activity change, negative = inhibition, hits mostly inhibitors; hit rate 0.093% among 390,000; AID 602179, 2012; note: potency is the fitted concentration of half-maximal effect; % is set by controls: 0 for no effect and ±100 for the full control effect; nearly all actives have a fitted effect of over 65% in size
# Target sequence (O75874 whole entry R132H, stated change not applied): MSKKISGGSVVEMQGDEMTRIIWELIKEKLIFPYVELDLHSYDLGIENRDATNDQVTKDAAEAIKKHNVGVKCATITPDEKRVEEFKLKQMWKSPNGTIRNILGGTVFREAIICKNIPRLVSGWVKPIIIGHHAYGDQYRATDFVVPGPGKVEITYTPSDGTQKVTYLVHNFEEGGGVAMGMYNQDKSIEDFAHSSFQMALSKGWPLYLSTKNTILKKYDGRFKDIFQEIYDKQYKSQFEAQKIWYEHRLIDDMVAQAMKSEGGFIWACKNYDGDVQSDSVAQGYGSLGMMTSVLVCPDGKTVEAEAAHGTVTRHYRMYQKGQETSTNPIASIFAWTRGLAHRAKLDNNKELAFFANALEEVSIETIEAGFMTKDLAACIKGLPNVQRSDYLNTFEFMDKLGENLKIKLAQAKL
#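 IDH1-R132H (0.5 ug/mL) preincubated 30 min with compound, then NADPH (0.016 mM) and alpha-KG (2 mM) added; 80 min at RT, pH 7.5. Remaining NADPH coupled via diaphorase/resazurin to fluorescence (540/590 nm); concentration-response curves normalized to no-enzyme control.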
# LDHA block – qHTS assay for inhibitors of human lactate dehydrogenase. purified LDHA, NADH/diaphorase-resazurin fluorescence; stronger effect = lower value. activity change, % (values are at about 110 or 230 µM). hit rate 0.15% among 480,000. AID 1347041, 2019; in the data active = activity change below about -30%; inconclusive = mostly about -25% to -30%;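 note: plate controls were DMSO wells for no effect and wells without enzyme for full effect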
#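 Remaining NADH was detected by diaphorase (0.133 mg/mL) converting 37 µM resazurin to fluorescent resorufin, read at 0 and 20 minutes. The preceding 5-minute room-temperature reaction used 2 nM LDHA, 0.2 mM sodium pyruvate and 0.06 mM NADH at pH 7.4.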
# ALOX12 inh – Primary qHTS assay for inhibitors of human arachidonate 12S-lipoxygenase (ALOX12): Round 2 | Potency, µM (highest dose often 108 µM), for inactives: at the top dose activity change, negative = inhibition, usual class: inhibitors | Polyunsaturated fatty acid lipoxygenase ALOX12 (Homo sapiens), P18054 | hit rate 1.1% among 580,000 | AID 1671190, 2021 | purified 12hLO, xylenol orange hydroperoxide absorbance; note: potency is the fitted concentration of half-maximal effect; % is set by controls: 0 for no effect and ±100 for the full control effect
#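 Purified human 12hLO at 150 nM in 25 mM Hepes, 0.01% Triton X-100, pH 7.0, preincubated 15 min at room temperature with compound. Reaction started with 40 uM arachidonic acid, 30 min at room temperature. Hydroperoxide measured by Fe-xylenol orange, 573/405 nm absorbance ratio.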
# Active calls of the source: *; ? = inconclusive; · = not tested or not shown; ! = not confirmed by another sample; [ ] = remark or other dose. In the library only some 2.7% were active in any assay of this set; here they are far more common. Unless noted, calls come from the whole dose curve; as a rule, active = well fitted curve in the direction sought with a large enough effect; inconclusive = small, poorly fitted or top-dose-only effect, or another doubt; inactive = no such curve, though single readings can be large; an effect the other way counts as inactive or inconclusive.
SMILES,Nrf2 inh,A549 tox,Nrf2 activator,IDH1 R132H inh,LDHA block,ALOX12 inh
CCCSc1nn(CCCN(C)C)c2nc3sc4c(c3c(=O)n12)CCCC4,·,·,·,·,1,3%
CCOc1ncccc1C(=O)Nc1cc(S(=O)(=O)N2CCCCC2)ccc1Cl,1%,2%,0%,6%,-9,3%
Cn1c(-n2cccc2)c(-c2c(-c3ccccc3)[nH]c3c2c(=O)[nH]c(=O)n3C)c(=O)[nH]c1=O,5%,-10%,0%,5%,-4,-4%
N#Cc1c(NCc2ccccc2)ccnc1NCc1cccnc1,6.5µM*,-14%,0%,4%,1,0%
CCN(CC)c1nc(Nc2ccccc2)nc(Oc2ccc(=O)n(C)n2)n1,-23%,-6%,10%,1%,1,0%
Cc1ccc(N2NC3(CCN(C(N)=O)CC3)NC2=O)cc1,-10%,-5%,0%,1%,2,?
CCc1ccc(NC(=O)Nc2ccc3sc(NC(C)=O)nc3c2)cc1,·,·,·,·,8,7.1µM*
CC(OC(=O)CCCSc1nc2ccccc2s1)C(=O)NC(N)=O (stereo not drawn),16µM*,5%,-1%,4%,-1,28%
O=C1[C@H]2[C@@H](c3ccccc3)N[C@]3(CCCN(Cc4ccc(Br)cc4)C3=O)[C@H]2C(=O)N1Cc1ccccc1,·,·,-1%,?,-8,-77%
O=C(Nc1ccc(F)cc1)N1CCCN(c2nccc(C(F)(F)F)n2)CC1,12µM*,?,-1%,0%,0,46%
Cc1nnc(N2C(=O)C(O)=C(C(=O)c3ccco3)C2c2ccc(F)cc2)s1 (stereo not drawn),4%,-13%,0%,12%,3,?
CC(C(=O)Nc1ccc2c(c1)OCO2)N1CCN(C)CC1 (stereo not drawn),0%,1%,0%,-2%,?,-59%
CC1(C)CC(=O)C=C(C(=O)N2CCCC(C(=O)c3cccc(C(F)(F)F)c3)C2)O1 (stereo not drawn),9.2µM*,?,1%,-6%,6,0%
Cc1nn(-c2ccccc2)c(Cl)c1/C=C1\SC(=S)NC1=O,?,-17%,5%,-6%,-12,25µM*
O=C(OCC(=O)N1CCC(c2ccccc2)=N1)c1ccc([N+](=O)[O-])s1,23µM*,?,13%,0%,2,-12%
Cc1ccc(S(=O)(=O)NC(Cc2ccccc2)C(=O)NN)cc1 (stereo not drawn),-2%,2%,0%,5%,-2,54%
Cc1ccc(NS(=O)(=O)c2ccc(NC(=O)CN(c3cc([N+](=O)[O-])ccc3C)S(C)(=O)=O)cc2)c(C)c1,9.2µM*,?,2%,-3%,-6,-28%
Cc1ccc(CNc2oc(CC(C)C)nc2C#N)cc1,·,·,·,·,-1,-35%
Cc1nc(NC(=O)c2ccccc2)sc1-c1csc(Nc2ccccc2Cl)n1,·,·,·,·,1,40µM*
O=C1NC2c3c(Cl)sc(Cl)c3C(=O)C2O1 (stereo not drawn),8%,3%,16µM*,6%,9,40µM*
O=C(O)CCSc1nnc(-c2ccc3c(c2)OCO3)o1,8.2µM*,6%,-2%,9%,3,-29%
COc1ccc(/C=C/c2ccc3ccccc3[n+]2C)cc1OC,-29%,-20%,11%,10%,-16,·
COc1ccccc1NCC(=O)c1ccc(C)c(C)c1,-6%,8%,-1%[9.22 µM],-18%,-2,16µM*
CC(C)(C)C(=O)Nc1ccc(NC(=O)c2ccco2)nc1,2.1µM*,-2%,-2%,-5%,-4,3%
CCCNc1nc2c(c(=O)n(C)c(=O)n2C)n1CCCc1ccccc1,?,0%,-1%,7%,-4,0%
COc1cccc(-c2ccc(-c3noc(-c4cccs4)n3)c(OC)n2)c1,?,1%,0%,4%,-38*,?
CC(C)N1CCN(S(=O)(=O)c2ccc3ccccc3c2)CC1,2%,2%,1%,6%,-19,0.79µM*

# Screens: PubChem, National Center for Advancing Translational Sciences (NCATS)
